# Measured values as given in PubChem BioAssay (NCI).
# Values joined by “and” are separate entries in the source; they are usually repeats but may differ in a detail not shown here. Equal values may be shown once. This is part of a sample that, as a whole, favours compounds with a hit. Of some 79,000 tested, about 15% had one in any assay. More than one record can exist for a structure, and the calls need not agree. Active and inactive are the calls of the source. No stated cut-off is given here; in the data, active means growth inhibition above about 70%; inactive means the rest.
# Legend:
# [1] = NCI Yeast Anticancer Drug Screen. Data for the rad50 strain (AID 155);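 further: 0% = growth of vehicle-only cultures of the same strain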; conditions: S. cerevisiae rad50 strain growth inhibition, stronger effect = higher value
# In short: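 Vehicle-treated cultures provide the reference for the growth inhibition reported for compound-exposed, repair-deficient yeast.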
# [2] = NCI Yeast Anticancer Drug Screen. Data for the mec2-1 strain (AID 157); conditions: S. cerevisiae mec2-1 strain, stronger effect = higher value
# In short: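 Compounds were applied to mec2-1 yeast cells. Their growth was then compared with that of vehicle-treated cultures to give growth inhibition.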
# [3] = NCI Yeast Anticancer Drug Screen. Data for the sgs1 mgt1 strain (AID 161);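 further: 0% = growth of cultures given vehicle only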; conditions: S. cerevisiae sgs1 mgt1 strain, stronger effect = higher value
# In short: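 This yeast growth screen uses a strain with defined DNA-repair lesions; compound-treated growth is compared with vehicle-treated growth.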
# [4] = NCI Yeast Anticancer Drug Screen. Data for the cln2 rad14 strain (AID 165);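 further: 0% = growth equal to vehicle treated cultures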; conditions: S. cerevisiae cln2 rad14 strain, stronger effect = higher value
# In short: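 Strain: cln2 rad14 yeast, altered in cell cycle control and DNA damage repair. Read-out: growth inhibition vs vehicle.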
# [5] = NCI Yeast Anticancer Drug Screen. Data for the bub3 strain (AID 167); conditions: S. cerevisiae bub3 mutant strain, stronger effect = higher value
# In short: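 Mutant yeast screening strain plus compound; vehicle-treated cultures serve as the 0% inhibition reference.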
# [6] = NCI Yeast Anticancer Drug Screen. Data for the mlh1 rad18 strain (AID 175); conditions: S. cerevisiae mlh1 rad18 strain growth inhibition, stronger effect = higher value
# In short: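 A repair-deficient yeast strain is exposed to test compound, and growth is scored relative to vehicle-treated controls.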
# [7] = at 5.0 µM (retest, dose inferred, filed as 0.5)
# [8] = at 50.0 µM (retest, dose inferred, filed as 5.0)
SMILES,"growth inhibition [1, 7]","growth inhibition [1, 8]",growth inhibition ([1]; at 50.0 µM),"growth inhibition [2, 7]","growth inhibition [2, 8]",growth inhibition ([2]; at 50.0 µM),"growth inhibition [3, 7]","growth inhibition [3, 8]",growth inhibition ([3]; at 50.0 µM),"growth inhibition [4, 7]","growth inhibition [4, 8]",growth inhibition ([4]; at 50.0 µM),"growth inhibition [5, 7]","growth inhibition [5, 8]",growth inhibition ([5]; at 50.0 µM),"growth inhibition [6, 7]","growth inhibition [6, 8]",growth inhibition ([6]; at 50.0 µM)
CCC(C)N1CN(c2ccccc2)C2(CCN(CCCC3(c4ccc(F)cc4)OCCO3)CC2)C1=O (stereo unspecified),-9% (inactive),93% (active),-0.8% (inactive),-7% (inactive),98% (active),5.3% (inactive),-6% (inactive),95% (active),34% (inactive),-7% (inactive),92% (active),74.5% (active),-2% (inactive),94% (active),7.55% (inactive),-3% (inactive),96% (active),31% (inactive)
O=c1[nH]cnc2[nH]cc(CN3CCCCC3)c12,7% (inactive),21% (inactive),17.8% (inactive),-7% (inactive),2% (inactive),13.2% (inactive),-1% (inactive),29% (inactive),-1.4% (inactive),-32% (inactive),0% (inactive),33.2% (inactive),12% (inactive),-1% (inactive),-54.8% (inactive),3% (inactive),8% (inactive),9.4% (inactive)
Cc1c(N)nc([C@H](CC(N)=O)NC[C@H](N)C(N)=O)nc1C(=O)N[C@H](C(=O)N[C@H](C)[C@@H](O)CC(=O)N[C@H](C(=O)NC(O[C@@H]1O[C@@H](C)[C@@H](N)[C@@H](O)[C@H]1O)C(O)c1nc(-c2nc(C(=O)NCCCCN)cs2)cs1)[C@@H](C)O)[C@@H](O[C@@H]1O[C@@H](CO)[C@@H](O)[C@H](O)[C@@H]1O[C@H]1O[C@H](CO)[C@@H](O)[C@H](OC(N)=O)[C@@H]1O)c1c[nH]cn1 (stereo partly specified),96% (active),98% (active),91.7% (active),98% (active),98% (active),92.8% (active),98% (active),98% (active),92.7% (active),96% (active),97% (active),89.8% (active),97% (active),98% (active),92.9% (active),94% (active),97% (active),90.2% (active)
c1cc[c]([Pb]([c]2ccccc2)[c]2ccccc2)cc1.c1cc[c]([Pb]([c]2ccccc2)[c]2ccccc2)cc1,99% (active),98% (active),99% (active),100% (active),99% (active),99.5% (active),100% (active),99% (active),99.5% (active),99% (active),98% (active),99% (active),99% (active),97% (active),99.4% (active),100% (active),99% (active),99.2% (active)
O=C(O)Cc1ccc2c(c1)OCO2.[Ag],99% (active),93% (active),96% (active),99% (active),95% (active),97% (active),99% (active),94% (active),96.6% (active),99% (active),94% (active),90.2% (active),99% (active),93% (active),93.3% (active),99% (active),93% (active),94.4% (active)
C=CCOc1cc2c(ccc1=O)-c1c(cc(OC)c(OC)c1OC)CCC2NC(C)=O (stereo unspecified),-3% (inactive),3% (inactive),96.1% (active),3% (inactive),80% (active),87.6% (active),-18% (inactive),45% (inactive),93.9% (active),-5% (inactive),-11% (inactive),96.3% (active),-5% (inactive),66% (inactive),96.8% (active),-5% (inactive),78% (active),95.5% (active)
CC(=O)OCC1OC([S-])C(OC(C)=O)C(OC(C)=O)C1OC(C)=O.CC[PH+](CC)CC.CC[PH+](CC)CC.[Au].[Au] (stereo unspecified),100% (active),99% (active),89.8% (active),99% (active),99% (active),92% (active),99% (active),99% (active),92% (active),98% (active),99% (active),91.3% (active),99% (active),99% (active),89.9% (active),96% (active),98% (active),90% (active)
CC1CCC2(NC1)OC1CC3C4CC=C5CC(O)CCC5(C)C4CCC3(C)C1C2C (stereo unspecified),78% (active) and -4% (inactive),98% (active) and 99% (active),90.8% (active) and 98.2% (active),56% (inactive) and 13% (inactive),99% (active) and 98% (active),93% (active) and 99.3% (active),92% (active) and -3% (inactive),99% (active),91.8% (active) and 99% (active),72% (active) and -17% (inactive),99% (active) and 98% (active),87.5% (active) and 98.5% (active),93% (active) and 39% (inactive),99% (active),90.2% (active) and 99.1% (active),77% (active) and 4% (inactive),98% (active) and 99% (active),89% (active) and 98.8% (active)
O=[N+]([O-])c1ccc(SC2CCCCCCC2Cl)c([N+](=O)[O-])c1 (stereo unspecified),6% (inactive),22% (inactive),22.1% (inactive),8% (inactive),41% (inactive),4.3% (inactive),10% (inactive),76% (active),30.1% (inactive),-1% (inactive),29% (inactive),14.8% (inactive),15% (inactive),85% (active),20.5% (inactive),7% (inactive),53% (inactive),72.8% (active)
S=P(Nc1ccccc1)(Oc1ccccc1)c1ccccc1 (stereo unspecified),-1% (inactive),90% (active),93.8% (active),5% (inactive),91% (active),94.5% (active),3% (inactive),90% (active),93.3% (active),-1% (inactive),87% (active),91% (active),1% (inactive),88% (active),92.4% (active),6% (inactive),88% (active),92.7% (active)
CC(=O)OC(C)(C)/C=C/C(=O)[C@](C)(O)[C@H]1[C@H](O)C[C@@]2(C)[C@@H]3CC=C4[C@@H](C[C@H](O)[C@H](O)C4(C)C)[C@]3(C)C(=O)C[C@]12C,15% (inactive),98% (active),92.1% (active),52% (inactive),99% (active),93.5% (active),13% (inactive),98% (active),93.3% (active),43% (inactive),98% (active),91.1% (active),65% (inactive),99% (active),91.5% (active),55% (inactive),98% (active),91.8% (active)
CN(C)C(=[Se])[Se]C(=[Se])N(C)C,95% (active),91% (active),95.8% (active),96% (active),93% (active),96% (active),93% (active),92% (active),95.5% (active),84% (active),90% (active),91% (active),93% (active),92% (active),95.8% (active),96% (active),91% (active),96.3% (active)
C1CC[N-]CC1.[Cl][Au]([Cl])[Cl],42% (inactive),93% (active),93.3% (active),15% (inactive),63% (inactive),65.5% (inactive),26% (inactive),89% (active),93% (active),31% (inactive),74% (active),60.4% (inactive),25% (inactive),76% (active),48.9% (inactive),34% (inactive),94% (active),96.8% (active)
CCCOc1ccc(/C=C/[N+](=O)[O-])cc1,11% (inactive),17% (inactive),52.3% (inactive),-1% (inactive),17% (inactive),96.3% (active),-1% (inactive),11% (inactive),50.9% (inactive),1% (inactive),20% (inactive),93.5% (active),-1% (inactive),13% (inactive),37% (inactive),3% (inactive),11% (inactive),36% (inactive)
CC1(C)N=C(N)N=C(N)N1CCCOc1ccc(NC(=O)c2ccc(S(=O)(=O)F)cc2)cc1,-3% (inactive),12% (inactive),20.2% (inactive),-6% (inactive),30% (inactive),49.5% (inactive),-2% (inactive),15% (inactive),47.8% (inactive),-3% (inactive),0% (inactive),-9% (inactive),–,–,–,-5% (inactive),7% (inactive),21.4% (inactive)
Cc1ccc(C(=O)CCl)o1,-114% (inactive),97% (active),98.7% (active),-29% (inactive),98% (active),99.7% (active),-46% (inactive),94% (active),76% (active),-54% (inactive),77% (active),71.4% (active),-34% (inactive),98% (active),99.2% (active),-96% (inactive),95% (active),98.5% (active)
Oc1c(Cl)cc(Cl)cc1Cl,-1% (inactive),94% (active),86.5% (active),-6% (inactive),67% (inactive),78% (active),-1% (inactive),64% (inactive),94.8% (active),-8% (inactive),55% (inactive),54.9% (inactive),-13% (inactive),90% (active),78.5% (active),-5% (inactive),94% (active),95.8% (active)
C[C@@H]1CC[C@@]2(NC1)O[C@H]1C[C@H]3[C@@H]4CC[C@H]5C[C@@H](O)CC[C@]5(C)[C@H]4CC[C@]3(C)[C@H]1[C@@H]2C,45% (inactive),98% (active),92.8% (active),30% (inactive),98% (active),93.5% (active),61% (inactive),100% (active),93.9% (active),46% (inactive),99% (active),92% (active),46% (inactive),99% (active),93.5% (active),31% (inactive),98% (active),87.7% (active)
